# Compounds without any hit were thinned out: in the full panel of roughly 83,000, 20% have a hit.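 How to read the values: 0–100, growth inhibition (40 = 60% inhibited); 0, no net growth; -100 to 0, cell death (-40 = 40% of starting cells died; -100 = all dead).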 A number with no mark means an inactive call. Active and inactive are the calls of the source. The calls were made as follows: active = growth percent below 10; inactive = the rest.
# System: PC-3 prostate
# Test: NCI-60 one-dose screen, 48 h (100 = growth as untreated, 0 = no growth, -100 = all killed)
# Settings: 10 µM unless noted
row,Compound,growth
1,C#CCOc1cccc(Nc2ncnc3ccc(NC(=O)CCl)cc23)c1,-59.3% (active)
2,Cc1ccc(C(C(N)=O)C(C(N)=O)c2ccccc2)cc1 (stereo unspecified),105%
3,COc1cc2c(c(OC)c1OC)-c1ccc(OC)c(=O)cc1[C@@H](NC(=O)CCl)CC2,22.8%
4,CCOc1ccc(NC(=O)CSc2oc(-c3ccccc3)nc2S(=O)(=O)c2ccc(F)cc2)cc1,55.7%
5,N#CC1=C(N)Oc2c(sc3c(F)cccc23)C1c1ccc(F)cc1 (stereo unspecified),28.7%
6,Clc1ccc(Nc2nnc(COc3ccccc3)c3ccccc23)cc1,-0.2% (active)
7,Cc1ccc(C2=Nc3c(N)ncnc3NC(c3ccc4c(c3)OCO4)C2)cc1 (stereo unspecified),62.5%
8,Cc1cc(Cl)ccc1NC(=O)c1cc2ccccc2cc1O,0.952% (active)
9,CC(C)n1cnc2c(=S)nc[nH]c21,98.7%
10,CCOC(=O)CNP(=O)(OC[C@@H](Cc1ccccc1)NC(=O)c1cc2ccccc2s1)Oc1ccccc1 (stereo partly specified),85.5%
11,Brc1ccc2[nH]cc(-c3nonc3-c3c[nH]c4ccccc34)c2c1,35.2%
12,CN(C)CCCC1(c2ccc(F)cc2)OCc2cc(-c3cccc4[nH]ccc34)ccc21 (stereo unspecified),28.6%
13,C1=C(N2CCCC2)CCC1,77.8%
14,COc1ccc(C(=S)N2CCN(c3ccccc3Cl)CC2)cc1OC,90.3%
15,Cc1cc(=O)[nH]c2c(C#N)cnn12,107%
16,CCCCCOc1ccc(C(=O)/C(Br)=C/C(=O)O)cc1,99.6%

# Reference: PubChem BioAssay (NCI)
